Experimental data as given in PubChem BioAssay AID1159580 (chemical genetic matrix, 2015).
In all, about 5,500 compounds went through this assay and about 2,000 (36%) were called active. Inconclusive results (about 18%) are left out. No stated cut-off is given here; in the data, active means normalized growth mostly below about 0.91 (no sharp cut-off); inconclusive means no clear call, values can overlap the other calls; inactive means mostly above about 0.92. This is one part of the list.

Assay: chemical genetic growth profiling, strain panel (AID 1159580);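 further: tested at 20 µM; growth read once vehicle control cultures reached saturation at 30 °C; 1 = growth at the plate median or of vehicle wells; lower values mean less growth of the strain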
Settings: S. cerevisiae deletion strains, growth OD
[1] = locus YAR019C, strain CDC15, hits give low values
[2] = locus YBL105C, strain PKC1, hits give low values
[3] = locus YBR135W, strain CKS1, hits give low values
[4] = locus YBR136W, strain MEC1, hits give low values
[5] = locus YBR160W, strain CDC28, hits give low values
[6] = locus YDL017W, strain CDC7, hits give low values
[7] = locus YDL028C, strain MPS1, hits give low values
[8] = locus YDL101C, strain DUN1, hits give low values
[9] = locus YDL108W, strain KIN28, hits give low values
[10] = locus YDL132W, strain cdc53, hits give low values
[11] = locus YDL214C, strain PRR2, hits give low values
[12] = locus YDR052C, strain DBF4, hits give low values
[13] = locus YDR054C, strain cdc34, hits give low values
[14] = locus YDR226W, strain ADK1, hits give low values
[15] = locus YDR477W, strain SNF1, hits give low values
[16] = locus YER123W, strain YCK3, hits give low values
[17] = locus YER133W, strain GLC7, hits give low values
[18] = locus YFL009W, strain cdc4, hits give low values
[19] = locus YFL029C, strain CAK1, hits give low values
[20] = locus YFR003C, strain YPI1, hits give low values
[21] = locus YFR019W, strain FAB1, hits give low values
[22] = locus YFR028C, strain CDC14, hits give low values
[23] = locus YGR040W, strain KSS1, hits give low values
[24] = locus YGR052W, strain FMP48, hits give low values
[25] = locus YGR092W, strain DBF2, hits give low values
[26] = locus YHR030C, strain SLT2, hits give low values
[27] = locus YHR079C, strain IRE1, hits give low values
[28] = locus YHR082C, strain KSP1, hits give low values
[29] = locus YHR205W, strain SCH9, hits give low values
[30] = locus YIL147C, strain SLN1, hits give low values
[31] = locus YJL095W, strain BCK1, hits give low values
[32] = locus YJL128C, strain PBS2, hits give low values
[33] = locus YJL157C, strain FAR1, hits give low values
[34] = locus YJR016C, strain ILV3, hits give low values
[35] = locus YJR066W, strain TOR1 (second series), hits give low values
[36] = locus YJR066W, strain TOR1, hits give low values
[37] = locus YKL048C, strain ELM1, hits give low values
[38] = locus YKL067W, strain YNK1, hits give low values
[39] = locus YKL101W, strain HSL1, hits give low values
[40] = locus YKL193C, strain SDS22, hits give low values
[41] = locus YKL203C, strain TOR2, hits give low values
[42] = locus YLR113W, strain HOG1, hits give low values
[43] = locus YLR133W, strain CKI1, hits give low values
[44] = locus YLR403W, strain SFP1, hits give low values
[45] = locus YML070W, strain DAK1, hits give low values
[46] = locus YMR001C, strain CDC5, hits give low values
[47] = locus YMR205C, strain PFK2 (second series), hits give low values
[48] = locus YMR277W, strain FCP1, hits give low values
[49] = locus YNL006W, strain LST8, hits give low values
[50] = locus YNL020C, strain ARK1, hits give low values
[51] = locus YNL161W, strain CBK1, hits give low values
[52] = locus YNL183C, strain NPR1, hits give low values
[53] = locus YNL207W, strain RIO2, hits give low values
[54] = locus YNL222W, strain SSU72, hits give low values
[55] = locus YNL307C, strain MCK1 (second series), hits give low values
[56] = locus YOL078W, strain AVO1, hits give low values
[57] = locus YOL136C, strain PFK27, hits give low values
[58] = locus YOR061W, strain CKA2, hits give low values
[59] = locus YOR119C, strain RIO1, hits give low values
[60] = locus YOR231W, strain MKK1, hits give low values
[61] = locus YOR329C, strain SCD5, hits give low values
[62] = locus YPL031C, strain PHO85, hits give low values
[63] = locus YPL153C, strain RAD53, hits give low values
[64] = locus YPL204W, strain HRR25, hits give low values
[65] = locus YPL209C, strain IPL1, hits give low values
[66] = locus YPL256C, strain CLN2, hits give low values
[67] = locus YPR025C, strain CCL1, hits give low values
[68] = locus YPR106W, strain ISR1, hits give low values
[69] = locus YPR111W, strain DBF20, hits give low values
[70] = strain NNK1, hits give low values
[71] = strain TSCII, hits give low values

Measured: normalized growth

O=S(=O)(Nc1cccc2nsnc12)c1cc(Cl)sc1Cl
inactive: [1] 0.948 | [2] 0.961 | [3] 0.957 | [4] 0.96 | [5] 0.962 | [6] 0.961 | [7] 0.961 | [8] 0.962 | [9] 0.961 | [10] 0.969 | [11] 0.956 | [12] 0.955 | [13] 0.95 | [14] 0.947 | [15] 0.983 | [16] 0.944 | [17] 0.938 | [18] 0.947 | [19] 0.952 | [20] 0.958 | [21] 0.938 | [22] 0.96 | [23] 0.971 | [24] 1.08 | [25] 0.87 | [26] 0.871 | [27] 0.905 | [28] 0.981 | [29] 0.933 | [30] 0.953 | [31] 0.904 | [32] 0.953 | [33] 0.967 | [34] 0.951 | [35] 0.95 | [36] 0.953 | [37] 0.916 | [38] 0.954 | [39] 0.955 | [40] 0.961 | [41] 1.02 | [42] 0.887 | [43] 0.96 | [44] 0.942 | [45] 0.947 | [46] 0.959 | [47] 0.962 | [48] 0.96 | [49] 0.959 | [50] 0.953 | [51] 0.962 | [52] 0.979 | [53] 0.957 | [54] 0.958 | [55] 0.933 | [56] 0.957 | [57] 0.94 | [58] 0.943 | [59] 1.09 | [60] 0.954 | [61] 0.961 | [62] 0.982 | [63] 0.994 | [64] 0.999 | [65] 0.96 | [66] 0.884 | [67] 0.956 | [68] 0.964 | [69] 0.947 | [70] 0.969 | [71] 0.953

O=S(=O)(Nc1cccc(CCc2ccccn2)c1)c1cc(Cl)c(Cl)cc1Cl
inactive: [1] 0.982 | [2] 0.977 | [3] 0.985 | [4] 0.983 | [5] 0.966 | [6] 0.981 | [7] 0.987 | [8] 0.973 | [9] 0.983 | [10] 0.976 | [11] 0.967 | [12] 0.977 | [13] 0.979 | [14] 0.986 | [15] 0.988 | [16] 0.995 | [17] 1 | [18] 0.989 | [19] 0.976 | [20] 0.981 | [21] 0.987 | [22] 0.973 | [23] 0.98 | [24] 1.08 | [25] 1 | [26] 1.15 | [27] 1.01 | [28] 1.08 | [29] 0.963 | [30] 0.985 | [31] 1.02 | [32] 0.942 | [33] 0.98 | [34] 0.981 | [35] 0.963 | [36] 1.08 | [37] 0.97 | [38] 0.979 | [39] 0.959 | [40] 0.984 | [41] 1.05 | [42] 0.883 | [43] 0.965 | [44] 0.983 | [45] 0.95 | [46] 0.987 | [47] 0.971 | [48] 0.991 | [49] 0.992 | [50] 0.969 | [51] 0.978 | [52] 1.04 | [53] 0.985 | [54] 0.976 | [55] 0.961 | [56] 0.974 | [57] 0.952 | [58] 0.978 | [59] 1.06 | [60] 0.951 | [61] 0.983 | [62] 0.992 | [63] 0.965 | [64] 0.991 | [65] 0.976 | [66] 0.945 | [67] 0.984 | [68] 0.965 | [69] 0.955 | [70] 0.992 | [71] 0.978

O=S(=O)(Nc1cccc2cccnc12)c1cc(Cl)c(Cl)cc1Cl
active: locus YAL013W, strain DEP1, hits give low values 0.773 | locus YBR229C, strain ROT2, hits give low values 0.672 | locus YCL061C, strain MRC1, hits give low values 0.804 | locus YEL061C, strain CIN8, hits give low values 0.644 | locus YGR078C, strain PAC10, hits give low values 0.855 | [26] 0.635 | locus YHR087W, strain rtc3, hits give low values 0.517 | locus YJR075W, strain HOC1, hits give low values 0.819 | locus YKL190W, strain CNB1, hits give low values 0.652 | locus YLR039C, strain RIC1, hits give low values 0.627 | locus YLR085C, strain ARP6, hits give low values 0.583 | locus YLR262C, strain YPT6, hits give low values 0.716 | locus YML094W, strain GIM5, hits give low values 0.761 | locus YMR219W, strain ESC1, hits give low values 0.863 | locus YMR263W, strain SAP30, hits give low values 0.853 | locus YNL153C, strain GIM3, hits give low values 0.845 | locus YNL298W, strain CLA4 (second series), hits give low values 0.724 | locus YNR030W, strain Alg12, hits give low values 0.773 | locus YOL006C, strain TOP1, hits give low values 0.169 | locus YPL055C, strain LGE1, hits give low values 0.635 | locus YPL241C, strain CIN2, hits give low values 0.635
inactive: [8] 1.02 | locus YDR150W, strain NUM1, hits give low values 1.04 | locus YJR043C, strain POL32, hits give low values 0.947 | locus YLR058C, strain SHM2 (second series), hits give low values 0.951 | locus YNL322C, strain KRE1, hits give low values 0.967 | locus YPR135W, strain CTF4, hits give low values 0.807
